Results from PubChem BioAssay (NCI).
Compounds without any hit were thinned out: in the full panel of roughly 83,000, 20% have a hit.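 In brief: 96-well plates, 48 h treatment, single concentration, percent growth endpoint.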 The source made the active and inactive calls.

The molecules below were run on HS 578T breast (assay: NCI-60 one-dose screen, 48 h (100 = growth as untreated, 0 = no growth, -100 = all killed)). Details: 10 µM.
Method: Growth inhibition of the HS 578T human tumor cell line is measured as a screen for anti-cancer activity. Cells are grown in 96 well plates and exposed to the test compound for 48 hours. Compounds are tested at a single concentration, which is 10^-5 M for most compounds. The reported endpoint is percent growth (GI% or GIPRCNT), where numbers from 0 - 100% represent growth inhibition, and numbers from -100% - 0 represent cell death. For example, a value of 40 represents 60% growth inhibition. A value of 0 means no net growth occurred over the course of the experiment. A value of -40 indicates 40% of cells at the beginning of the experiment died by the end of the experiment. A value of -100 means all cells are dead at the end of the experiment.
NCI-60 Human Tumor Cell Lines Screen was performed using the standard one-dose NCI protocol, which is described in more detail at https://dtp.cancer.gov/discovery_development/nci-60/default.htm.
Compounds with GIPRCNT values below 10 were considered active. Activity score was based on GIPRCNT using the following formula: […]
Score is 0 for GIPRCNT values of 100 or above, 50 for GIPRCNT values of 0, and 100 for GIPRCNT values of -100.

**Q.** How did the growth turn out when `COc1cc(Cl)cc(-c2nn(-c3cccc(NC(=O)Nc4ccc(Cl)c(C(F)(F)F)c4)c3)cc2-c2ccncc2)c1` was run?
**A.** 14.6% (inactive)

**Q.** How did the growth turn out when `COc1cc(Cl)cc(-c2nn(-c3cccc(NC(=O)Nc4ccc(Cl)c(Cl)c4)c3)cc2-c2ccncc2)c1` was run?
**A.** 28.5% (inactive)

**Q.** `CCOC(=O)C1CCc2c(ccc3ccccc23)N1CCC#N` (stereo not given) was tested. Which growth did it give?
**A.** 99.9% (inactive)

**Q.** For `CCOCC(=O)C(C#N)c1ccc(Cl)c(Cl)c1` (stereo not given), which growth is on record?
**A.** 100% (inactive)

**Q.** With `C[C@@H]1C=C2C(=O)O[C@@H]3CC[C@H](C1)[C@]23O` as the molecule, how does the growth read?
**A.** 96.4% (inactive)

**Q.** For `COc1ccc(-c2nc(-c3nc4ccc(OC)cc4[nH]3)cc3c2[nH]c2ccccc23)cc1`, which growth is on record?
**A.** 18.8% (inactive)

**Q.** How did the growth turn out when `Clc1ccc(Nc2ccnc(NCCNc3ccnc4cc(Cl)ccc34)n2)cc1` was run?
**A.** -25% (active)

**Q.** Which growth does the source give for `Nc1c(C(=O)Nc2ccccc2)sc2nc3c(cc12)CCCC3` here?
**A.** 36.8% (inactive)

**Q.** For `CCC(=O)N1C/C(=C/c2ccc(Br)cc2)C(=O)/C(=C/c2ccc(Br)cc2)C1`, which growth is on record?
**A.** 9.3% (active)

**Q.** For `CCOC(=O)C(=Cc1ccc(Br)cc1)C(=O)OCC`, which growth is on record?
**A.** -16.3% (active)

**Q.** `CN(C)CCN=c1nc2c(c(N)n1-c1ccccc1)c(=S)n(-c1ccccc1)c(=S)n2-c1ccccc1` was tested. Which growth did it give?
**A.** 12.3% (inactive)

**Q.** For `COc1cc(NC(=O)c2sc3nc4c(cc3c2N)C(O)CCC4)cc(OC)c1` (stereo not given), which growth is on record?
**A.** 106% (inactive)

**Q.** With `CCN1Cc2c(/C=C/c3ccccc3)nc3ccc(OC)cc3c2N(c2cccc(Cl)c2)C1` as the molecule, how does the growth read?
**A.** 105% (inactive)

**Q.** Which growth does the source give for `O=C1OCC2=C1C(c1cccc(Cl)c1)c1cc3c(cc1N2CCO)CCC3` (stereo not given) here?
**A.** -1.05% (active)

**Q.** `O=C(N/N=C/c1ccccc1)C(Oc1ccccc1)c1ccccc1` (stereo not given) was tested. Which growth did it give?
**A.** 98.4% (inactive)

**Q.** With `COc1ccc(Nc2ccnc(NCCNc3ccnc4cc(Cl)ccc34)n2)cc1` as the molecule, how does the growth read?
**A.** 76.8% (inactive)

**Q.** Which growth does the source give for `Nc1nc(N)c(NC(=O)CNc2ccc(C(=O)O)cc2)c(N)n1` here?
**A.** 103% (inactive)

**Q.** Which growth does the source give for `N#Cc1ncc(-c2ccc(C(F)(F)F)cc2)c(NCc2cc(C(F)(F)F)cc(C(F)(F)F)c2)n1` here?
**A.** 36% (inactive)

**Q.** Which growth does the source give for `O=C(Nc1ccc(Cl)cc1)N1NC(c2ccc(Cl)cc2)C=C1c1ccccc1` (stereo not given) here?
**A.** 123% (inactive)

**Q.** `Nc1ccc2cc(S(=O)(=O)O)cc(O)c2c1N=Nc1ccc(F)cc1` was tested. Which growth did it give?
**A.** 111% (inactive)

**Q.** How did the growth turn out when `COc1ccccc1/C=C/C(=O)c1ccccc1` was run?
**A.** 73.9% (inactive)

**Q.** With `Nc1ccn(C2CC(O)C(CO)O2)c(=O)n1` (stereo not given) as the molecule, how does the growth read?
**A.** 111% (inactive)

**Q.** For `CCc1ccc2c(c1)N(CCO)C1=C(C(=O)OC1)C2c1cc(OC)c(OC)c(OC)c1` (stereo not given), which growth is on record?
**A.** 1.11% (active)

**Q.** Which growth does the source give for `COc1ccc2c(c1)[n+]([O-])c(C#N)c(NC(=O)c1ccco1)[n+]2[O-]` here?
**A.** 92.5% (inactive)

**Q.** For `O=C1c2ccc3c4c(ccc(c24)C(=O)N1CCNCc1ccccc1)C(=O)N(CCNCc1ccccc1)C3=O`, which growth is on record?
**A.** 102% (inactive)

**Q.** `c1ccc(CP(Cc2ccccc2)c2ccccc2)cc1` was tested. Which growth did it give?
**A.** 117% (inactive)

**Q.** `CCN1CCN(c2nc3ccccc3c3c(=O)c4ccccc4sc23)CC1` was tested. Which growth did it give?
**A.** 52.6% (inactive)

**Q.** With `O=C(Nc1cccc(-n2cc(-c3ccncc3)c(-c3cc(O)cc(Cl)c3)n2)c1)c1ccc(N2CCOCC2)c(C(F)(F)F)c1` as the molecule, how does the growth read?
**A.** 17.9% (inactive)

**Q.** For `Cc1cc(C)c(CCc2cc(C)c(C)cc2C)cc1C`, which growth is on record?
**A.** 108% (inactive)

**Q.** How did the growth turn out when `COc1ccc(N=C2C(=Nc3ccc(OC)cc3)N(c3ccc(N(C)C)cc3)C(=S)N2c2ccc(OC)cc2)cc1` was run?
**A.** 19.6% (inactive)

**Q.** For `COc1ccc(/C=C/C(C)=N/OCC(=O)O)cc1`, which growth is on record?
**A.** 113% (inactive)

**Q.** With `FC(F)(F)c1ccc2nc(-c3nc(-c4ccccc4)n4ccccc34)[nH]c2c1` as the molecule, how does the growth read?
**A.** 103% (inactive)

**Q.** With `CC(C)(C)NC/C(=C\c1ccccc1)C(=O)c1ccccc1` as the molecule, how does the growth read?
**A.** 38.2% (inactive)

**Q.** For `COc1ccc(CN2CCC(N3CCCC3=O)c3cc(Cl)ccc32)cc1` (stereo not given), which growth is on record?
**A.** 99.3% (inactive)

**Q.** With `Fc1ccc(-c2nnc(-c3c(-c4ccc(F)cc4)nc4ccccn34)o2)cc1` as the molecule, how does the growth read?
**A.** 92.4% (inactive)

**Q.** How did the growth turn out when `COc1ccc2c(c1)-c1c(c3cc(OC)ccc3n(CCN(C)C)c1=O)C2=O` was run?
**A.** 25.7% (inactive)

**Q.** How did the growth turn out when `COc1ccc(-c2nc3sc(-c4ccc(OC)cc4)c(-c4ccc(OC)cc4)n3c2/C=C/c2ccc(C(C)C)cc2)cc1` was run?
**A.** 89.4% (inactive)

**Q.** For `O=[N+]([O-])c1cccc(N=Cc2ccc3c(c2)OCO3)c1`, which growth is on record?
**A.** 116% (inactive)

**Q.** `COc1cc(/C=C\c2cc(OC)c(OC)c(OC)c2)cc(NS(=O)(=O)c2ccc(Cl)cc2)c1OC` was tested. Which growth did it give?
**A.** 1.49% (active)

**Q.** Which growth does the source give for `COc1cc(-c2nnc(-c3c(-c4ccc(F)cc4)nc4ccccn34)o2)cc(OC)c1OC` here?
**A.** 68.1% (inactive)
